The text below walks through data of PubChem BioAssay AID493170 (National Center for Advancing Translational Sciences (NCATS), 2011).

Records with an inconclusive call do not appear. Where a call stands in place of a potency, no number is given. The source made the active and inactive calls. The call rests on the fitted dose curve; in most records, active means well fitted inhibition curve with a large enough effect; inconclusive means small, poorly fitted or top-dose-only effect, or effect the other way; inactive means flat fitted curve, though single readings scatter.
Potency means the concentration at half of the fitted maximal effect.

Chain of Ubiquitin carboxyl-terminal hydrolase 2 (Homo sapiens) (O75604 whole entry, looked up): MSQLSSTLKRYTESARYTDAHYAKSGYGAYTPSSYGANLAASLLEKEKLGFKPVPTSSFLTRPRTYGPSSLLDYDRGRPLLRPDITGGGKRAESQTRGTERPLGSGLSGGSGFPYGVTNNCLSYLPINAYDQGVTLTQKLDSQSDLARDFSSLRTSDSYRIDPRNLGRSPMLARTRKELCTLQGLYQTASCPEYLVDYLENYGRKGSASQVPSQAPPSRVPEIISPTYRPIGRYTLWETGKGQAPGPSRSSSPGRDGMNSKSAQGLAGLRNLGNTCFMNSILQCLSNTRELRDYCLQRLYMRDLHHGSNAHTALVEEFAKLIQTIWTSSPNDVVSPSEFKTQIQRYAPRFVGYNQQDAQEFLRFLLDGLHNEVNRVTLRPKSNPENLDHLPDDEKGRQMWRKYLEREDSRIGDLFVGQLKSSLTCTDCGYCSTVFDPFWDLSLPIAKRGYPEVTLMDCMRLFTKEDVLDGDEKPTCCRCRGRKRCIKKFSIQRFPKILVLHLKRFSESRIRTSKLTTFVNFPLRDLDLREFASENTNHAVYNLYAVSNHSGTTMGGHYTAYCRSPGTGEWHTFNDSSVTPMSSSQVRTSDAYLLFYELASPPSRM

This assay addresses Ubiquitin carboxyl-terminal hydrolase 2 (Homo sapiens) (UniProt O75604). Kind of assay: Ub-rhodamine 110 based assay for inhibitors Ubiquitin-specific Protease USP2a. Further: nearly all actives have a fitted effect of over 50% in size. The settings on record: USP2a Ub-rhodamine110 cleavage, fluorescence; series mostly up to 38.3 µM. The source says: NIH Molecular Libraries Probe Centers Network [MLPCN] NIH Chemical Genomics Center [NCGC] MLPCN Grant: XO1-MH079852-01 PI Name: Nicholson, Ben. Progenra Inc, Malvern, PA NCGC Assay Overview: Homeostasis of cellular proteins is maintained through a combination of synthesis and degradation. The pathway that accounts for the majority of protein degradation is the ubiquitin-proteasomal pathway. Ubiquitin (Ub) is highly conserved in all cells and the generation of a multi-Ub chain typically targets proteins for degradation by the proteasome. However, ubiquitination is highly reversible and dynamic. Deubiquitination, the reverse process, is catalyzed through the action of enzymes referred to as isopeptidases or deubiquitinating enzymes (DUBs). This group of enzymes is collectively responsible for maintaining adequate pools of free ubiquitin and regulating the ubiquitination status of cellular proteins. The class of DUBs referred to as the ubiquitin-specific proteases (USP) family functions endoproteolytically to cleave Ub chains from a wide range of protein substrates. USP2a deubiquitinates fatty acid synthase (FASN) which has recently been identified as an emerging oncology target. To identify inhibitors of USP2a a cell-free assay was employed. This assay measures cleavage of a profluorescent substrate (Ub-Rhodamine 110; Boston Biochem Cat#: U-555) by USP2a. The assay gives a fluorescent read-out at excitation/emission wavelengths of 485/531. The USP2a enzyme was provided by Progenra, Inc. licensed for sale by LifeSensors, Inc.
NCGC Assay Protocol: The assay buffer, prepared fresh at the day of the assay, contains 20mM Tris-HCl pH 8.0, 2mM CaCl2, 2mM beta-Mercaptoethanol, 0.05% CHAPS. 3uL of 10 nM (5 nM final) USP2a, was dispensed into a medium-binding black solid Kalypsys 1,536 well plate using the Kalypsys dispenser. The assay plate was then pinned with 23nL compounds in DMSO with a Kalypsys pintool in columns 5-48 (0.3% final DMSO concentration). The negative control was buffer/DMSO only in column 3. The assay plate is incubated at RT for 30min. Subsequently, 3uL of 300 nM Ub-Rhod110 (150 nM final) was dispensed into the plate using a Kalypsys dispenser. Plates were read after every minute for 7 min on a ViewLux (Perkin Elmer) plate reader using the following wavelengths: Ex 485nm /Em 531nm. Data were normalized to the AC100 inhibition (buffer alone). Concentration-response curves were fitted to the normalized data and the concentration-response curves were then classified based on curve quality (r2), response magnitude and degree of measured activity. The time zero reading was used to flag fluorescence artifacts.
Turning to `O=c1[nH]c(=O)n(Cc2ccc(F)cc2)c(O)c1C=NCCCn1ccnc1`, the Potency entry is “inactive”. As for `Nc1ccc(S(=O)(=O)N2CCCCC2c2cccnc2)cc1` (stereo unspecified), the Potency result is “inactive”. Take `CC1Oc2cc3c(-c4c(O)cc(O)c5c(O)c6c(cc45)OC(C)C(C)C6=O)c(O)cc(O)c3c(O)c2C(=O)C1C` (stereo unspecified): the Potency was 2 µM (active).

As to `COc1ccc(S(=O)(=O)Cc2ccc(C(=O)N3CCC4(CC3)OCCO4)o2)cc1`, the Potency entry is “inactive”. The value for `Cc1nn(Cc2ccc(Cl)cc2Cl)c(Cl)c1C(=O)Nc1ccc(OC(F)F)cc1` was “inactive”.

For `CC(=Nc1ccc2c(c1)CCC2)c1c(O)n(C)c(=O)n(C)c1=O`, the Potency result is “inactive”. In the case of `Clc1ccc(C(c2ccc(Cl)cc2)n2cc[n+](CC(OCc3ccc(Cl)cc3Cl)c3ccc(Cl)cc3Cl)c2)cc1` (stereo unspecified), the Potency was 10 µM (active).

As for `OC(c1ccncc1)(c1ccc(F)cc1)c1ccc(F)cc1`, the Potency entry was “inactive”. The value for `COc1ccc(NC(=O)c2c(C)nn(Cc3ccccc3Cl)c2Cl)cc1Cl` was “inactive”; that for `CCCC1=C(C(=O)OCC)C2(C(=O)Nc3ccc(C)cc32)C(C#N)=C(N)O1` (stereo unspecified) was “inactive”; that for `O=C(O)c1cccc2c1NC(C(=O)O)C1CC(Sc3ccccc3[N+](=O)[O-])C(Cl)C21` (stereo unspecified) was 5.01 µM (active). On to `O=C1NC(=O)[C@]2(Cc3ccccc3N3CCN(c4ccccc4)CC32)C(=O)N1Cc1ccccc1` (stereo partly specified), for which the Potency is 6.31 µM (active). The value for `O=C(COc1ccc(S(=O)(=O)N2CCOCC2)cc1)N1CCN(Cc2ccc3c(c2)OCO3)CC1` was “inactive”; that for `CC(C)N1C(=O)/C(=C/C=C/c2ccco2)C(=O)N(Cc2ccco2)C1=O` was 12.6 µM (active). The value for `FC(F)(F)c1ccc2c(c1)N(CCCN1CCN(CCCl)CC1)c1ccccc1S2` was “inactive”; that for `CCCCn1c(=O)c(C(=O)Nc2ccccc2S(N)(=O)=O)c(O)c2ccccc21` was 10 µM (active).
